# RXFP1 antagonist: qHTS Assay for Antagonists of the Relaxin Receptor RXFP1. HEK293-RXFP1, relaxin-stimulated cAMP HTRF, 30 min; active compounds read low. activity change, negative = inhibition, % at 57.5 µM. 350,000 tested, 0.59% active. AID 1259400, 2018;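 active = activity change of -60% or lower, but not beyond a set lower limit; inconclusive = change between -60% and -40%, or beyond the set limit; inactive = change above -40%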; note: % is set by controls: 0 for no effect and ±100 for the full control effect
# Target sequence (Q9HBX9 whole entry, looked up): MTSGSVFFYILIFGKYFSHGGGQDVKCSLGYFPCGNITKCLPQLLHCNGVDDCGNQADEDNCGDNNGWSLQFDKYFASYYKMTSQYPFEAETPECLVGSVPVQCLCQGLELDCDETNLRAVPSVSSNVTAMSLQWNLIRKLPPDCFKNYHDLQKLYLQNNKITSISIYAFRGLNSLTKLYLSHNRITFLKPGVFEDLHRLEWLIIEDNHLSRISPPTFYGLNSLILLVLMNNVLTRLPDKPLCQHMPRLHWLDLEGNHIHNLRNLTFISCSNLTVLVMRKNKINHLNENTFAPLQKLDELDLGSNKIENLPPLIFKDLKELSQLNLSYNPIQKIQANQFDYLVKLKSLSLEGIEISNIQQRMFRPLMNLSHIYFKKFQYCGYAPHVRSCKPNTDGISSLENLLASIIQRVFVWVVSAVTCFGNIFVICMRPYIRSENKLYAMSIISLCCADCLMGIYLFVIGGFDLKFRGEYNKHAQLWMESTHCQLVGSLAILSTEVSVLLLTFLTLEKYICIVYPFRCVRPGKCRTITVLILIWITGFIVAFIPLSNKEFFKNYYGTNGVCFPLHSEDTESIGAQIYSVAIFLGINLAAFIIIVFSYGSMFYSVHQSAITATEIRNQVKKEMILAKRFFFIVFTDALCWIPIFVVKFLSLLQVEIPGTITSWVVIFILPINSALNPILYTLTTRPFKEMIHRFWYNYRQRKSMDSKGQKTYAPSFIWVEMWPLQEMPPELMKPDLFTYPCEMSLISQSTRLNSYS
# gsp antagonist: qHTS for Antagonists of gsp, the Etiologic Mutation Responsible for Fibrous Dysplasia/McCune-Albright Syndrome: qHTS | Potency, µM (titrated, usually from 76.9 µM), inactives show at the top dose activity change, negative = inhibition, actives largely listed as inhibitors | 340,000 tested, 0.4% active | AID 624288, 2012 | gsp-mutant cells, cAMP HTRF, 30 min; calls by dose curve; cell line not stated here;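 note: intracellular cAMP measured with PDE inhibitor Ro 20-1724 present during compound exposure; potency is the fitted concentration of half-maximal effect; % is set by controls: 0 for no effect and ±100 for the full control effect; nearly all actives have a fitted effect of over 65% in size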
#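 G418-selected cells were plated in DMEM/10% FBS for 16-24 h at 37C, then treated with compounds plus the PDE inhibitor […] (300 uM solution added) for 30 min at 37C. Intracellular cAMP was measured by HTRF after 30 min lysis at room temperature.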
# RXFP1 ag: qHTS Assay for Agonists of the Relaxin Receptor RXFP1 | Relaxin receptor 1 (Homo sapiens), Q9HBX9 | HEK293T-RXFP1 cAMP TR-FRET, 30 min; response scale: percent of porcine relaxin response, buffer zero | Potency, µM (doses to about 57.5 µM), for inactives: top-dose activation, actives largely listed as activators | 370,000 tested, 0.3% active | AID 2676, 2010; active = well fitted activation curve with a large enough effect; inconclusive = small, poorly fitted or top-dose-only effect; note: potency is the fitted concentration of half-maximal effect; % is set by controls: 0 for no effect and ±100 for the full control effect; nearly all actives have a fitted effect of over 60% in size
#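 HEK293T cells stably expressing RXFP1 were pretreated with the PDE4 inhibitor Ro 20174, exposed to compounds for 30 min at 37C, lysed, and cAMP was read by TR-FRET. Data normalized to buffer (basal) and 29 nM porcine relaxin (100%).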
# Akt phos inh: HTS Assay for Inhibitors of Akt Phophorylation: Primary Screen | Neuro2A IGF-stimulated pAkt S473 HTRF, 20 min; active compounds read low | activity change, % for hits at 50 µM | 360,000 tested, 0.32% active | AID 651550, 2012; in the data active = activity change below about -80%; inconclusive = mostly about -51% to -80%; note: % is set by controls: 0 for no effect and ±100 for the full control effect
#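 Neuro2A cells in DMEM with 0.5% FBS, overnight at 37 deg C, given compound at single 50 µM final, then IGF (6 nM final) for 20 min at 37 deg C. Lysed; phospho-Akt Ser473 by HTRF after 24 h, 665/615 ratio.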
# gsp ag: qHTS for Agonist of gsp, the Etiologic Mutation Responsible for Fibrous Dysplasia/McCune-Albright Syndrome: qHTS | gsp mutant cells, cAMP HTRF, 30 min | AID 624287, 2012 | Potency, µM (highest dose often 76.9 µM), without a hit: at the highest dose activation (cAMP increase), usual class: activators | 340,000 tested, 0.13% active; active = well fitted activation curve with a large enough effect; inconclusive = small, poorly fitted or top-dose-only effect, or another doubt; inactive = no such curve, though single readings can be large or run the other way; cell line not stated here;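 note: phosphodiesterase inhibitor Ro 20-1724 added with compounds to block cAMP breakdown; potency is the fitted concentration of half-maximal effect; nearly all actives have a fitted effect of over 60% in size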
#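 Cells stably selected in G418 were plated at 2000/well, grown 16-24 hr, then given compounds in DMSO with the PDE inhibitor […] (300 uM solution added) for 30 min at 37C; cAMP was read by HTRF.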
# * hit, by the source's call; i = inactive; ? = inconclusive; · = not tested or not shown; [ ] = dose if it differs, or a comment. Sampled rows, rich in hits. Any-hit rate of the full collection: about 1.2%.
SMILES,RXFP1 antagonist,gsp antagonist,RXFP1 ag,Akt phos inh,gsp ag
Cc1ccc(S(=O)(=O)CCC(=O)NCCN2C(=O)S/C(=C\c3ccccc3)C2=O)cc1,-22,50µM*,0%,i,4%
Cc1nnc(N2CCN(c3ccc(Cl)cc3)CC2)c2c1nnn2Cc1ccc(F)cc1,-8,·,?,·,·
COc1ccccc1-c1nc2c(c(SCC(=O)Nc3ccc(C)c(C)c3)n1)Cc1c(CO)cnc(C)c1O2,0,·,-2%,·,·
COc1ccccc1-c1c(C)nn2c(N3CCOCC3)cc(C)nc12,4,-2%,0%,i,3%
CN(C)S(=O)(=O)c1cccc(NC(=S)N/N=C/c2cccc(O)c2)c1,-18,5%,1%,i,-11%
O=C(CSc1ncn[nH]1)N1N=C2/C(=C/c3ccccc3)CCCC2C1c1ccccc1 (centres undefined),-15,35µM*,0%,i,?
CCN(C(=O)CCS(=O)(=O)c1ccc(Br)cc1)c1ccc2c(c1)OCO2,0,-2%,2%,-108%*,-46%
C[C@H]1C[C@H]2[C@@H]3CCC4=CC(=O)C=C[C@]4(C)[C@@]3(F)[C@@H](O)C[C@]2(C)[C@@]1(O)C(=O)CO,·,-8%,·,i,·
Cc1ccc(-c2cn3nc(N4CCCC(C(=O)NCc5ccc(F)cc5)C4)sc3n2)cc1 (centres undefined),-21,·,1%,·,·
CCOc1ccc(NC(=O)CN2CCN(CC(=O)Nc3ccc(F)cc3)CC2)cc1,-7,-4%,2%,-117%*,-57%
O=C1CC(c2nc3ccccc3n2Cc2c(F)cccc2Cl)CN1c1cccc(C(F)(F)F)c1 (centres undefined),-2,·,-1%,·,·
CCCN(CC1CC1)C(=O)COc1ccccc1C(=O)NCc1ccccc1,2,?,0%,-110%*,-14%
CSc1nc(-c2ccccc2)c(C#N)c(=O)[nH]1,36,16%,?,i,?
CC(C)Cn1c(N)c(C(=O)COC(=O)c2cccc(Cl)c2)c(=O)n(C)c1=O,-34,50µM*,7%,i,4%[15.4 µM]
Brc1ccsc1-c1csc(-c2ccncc2)n1,-3,-3%,18%,i,18µM*
CCn1ccc(C(=O)Nc2ccccc2Cl)n1,1,50µM*,-1%,i,-30%
O=C(Nc1ccccc1)Nc1ncc([N+](=O)[O-])s1,-18,28µM*,1%,i,-12%[15.4 µM]
CCCCCn1c(CCCNC(=O)c2ccc(Cl)cc2)nc2ccccc21,-33,·,-4%,·,·
Oc1cccc(Nc2nc(O)c(/C=C3\C=Nc4ccccc43)s2)c1,-1,?,1%,i,?
COc1cc(/C=C2\Oc3cc(O)ccc3C2=O)ccc1O,15,-7%,16%,i,28µM*
CCCCn1c(NCCC)nc2c1c(=O)[nH]c(=O)n2C,1,7%,0%,i,-13%
COc1ccc(CCn2c3c(c(=O)[nH]c2=O)C(NC(=O)c2ccccc2)(C(F)(F)F)C(=O)N3)cc1OC (centres undefined),-12,·,1%,·,·
O=C(Nc1nc2n(n1)C(c1ccccc1)C=C(c1ccccc1)N2)c1ccccc1 (centres undefined),-7,·,12%,·,·
COc1cc(/C=C(\CCC(=O)O)c2nc3ccccc3s2)ccc1OCC(=O)Nc1c(Cl)cccc1Cl,-3,28µM*,·,i,-48%
CCOc1ccccc1N(CC(=O)Nc1ccc(S(=O)(=O)N2CCOCC2)cc1)S(C)(=O)=O,6,-8%,0%,i,5%[15.4 µM]
SMILES,RXFP1 antagonist,gsp antagonist,RXFP1 ag,Akt phos inh,gsp ag
O=C(N/N=C/c1ccc(O)c(O)c1O)/C(=C/c1ccc([N+](=O)[O-])cc1)NC(=O)c1ccccc1,-71*,-28%,0%,i,8%[15.4 µM]
CC1(C)CC2(CC(c3ccc(F)cc3)c3ccc(O)cc3O2)NC(=S)N1 (centres undefined),-19,-10%,0%,i,-42%
COC(=O)c1cc(Cl)ccc1OC,13,·,·,·,·
CCc1cccc(NC(=O)c2cccc3c2C(=O)N(CC2CCCO2)C3)c1 (centres undefined),-6,35µM*,1%,i,10%
CCc1ccc2c(c1)/C(=C/C(=O)c1cccs1)C(=O)N2,-92*,12%,1%,i,-3%
CCOCCCNC(=O)c1ccc(NC(=O)N2CCCCc3ccccc32)cc1,·,·,1%,·,·
CC(C)(C)[C@H](NC(=O)c1ccc(N)c(Cl)c1)C(=O)N1CCC[C@H]1C(=O)N[C@H](C#N)Cc1nn[nH]n1,·,·,0%,·,·
S=c1[nH]nc(COc2ccccc2)n1C1CCCCC1,-12,-7%,-2%,-101%*,-24%
CCCCC(O)/C=C(C)/C=C/C=C/C(=O)N1CCCC1=O (centres undefined),-10,·,·,·,·
O=S(=O)(Nc1ccc(-c2ccc(N3CCOCC3)nn2)cc1)c1ccc(Cl)c(Cl)c1,-12,35µM*,-3%,i,19%[15.4 µM]
CCOc1ccc(NC(=O)CN2C(=O)C3(SCC(=O)N3c3ccc(F)cc3)c3ccccc32)cc1 (centres undefined),·,·,-4%,·,·
O=C(CN(Cc1ccco1)C(=O)CNS(=O)(=O)c1ccc(F)cc1)NCc1ccccc1,-32,2%,2%,i,18%
Cn1c(-c2ccc(S(=O)(=O)N3CCCC3)cc2)csc1=Nc1ccc(Cl)c(Cl)c1,1,·,5%,·,·
CSc1ccc(CCNC(=O)c2ccc(-n3c(C)cc4c3CCCC4)cc2)cc1,-3,·,5%,·,·
CCOC(=O)c1cccc(NS(=O)(=O)c2cc(-c3cnc(C4CC4)o3)ccc2C)c1,·,·,1%,·,·
CCOC(=O)c1cnc2ccc(C)cc2c1Nc1ccc(N2CCOCC2)cc1,-101*,?,1%,i,-14%
O=C(CCCCCn1c(=O)c2sccc2n(Cc2ccccc2Cl)c1=O)NCc1ccc2c(c1)OCO2,-6,·,32µM*,·,·
Cc1cc(C)nc(N2CCC(C(=O)N3CCN(c4cc(Cl)ccc4C)CC3)CC2)n1,-20,28µM*,4%,·,?
CC1=NN(c2ccccc2)C(=O)C1C=Nc1ccc(N(C)C)cc1 (centres undefined),-69*,?,-7%,i,-5%[15.4 µM]
COc1cc(OC)cc(-c2n[nH]c(=S)n2-c2ccc3c(c2)OCO3)c1,-16,-15%,10%,i,7.1µM*
C(=N\Nc1nc(N2CCOCC2)nc(N2CCOCC2)n1)/c1cccnc1,-11,-2%,-1%,-82%*,14%
CCS(=O)(=O)c1ncc(Cl)c(C(=O)Nc2ccc(C)cc2)n1,-78*,?,1%,i,5%
